Cell growth data for 40 molecules are collected here from the supplement of paper PMC3484114.

± gives the standard deviation.

In the test the test system is OVCAR-3-derived ovarian cancer stem-like cells (spheroids). Put plainly: cell growth relative to untreated control; higher = more growth (less inhibition). To be noted: 2.29 µM; 96 h. Put shortly: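 OVCAR-3 spheroid-derived stem-like cells were trypsin-dissociated, seeded at 50,000 cells/mL in stem cell medium in ultra-low attachment 96-well plates and preincubated 24 h. Compounds were then added at 2.29 uM for 96 h at 37°C, 5% CO2, in 4 replicate wells. Viability was read as TOX8 resazurin fluorescence (ex 560/em 590 nm) after 4 h. Percent growth was calculated relative to untreated wells after blank subtraction and Grubbs outlier removal.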
Consider `O=C(CC(=O)C(F)(F)F)c1csc2ccccc12`, for which the cell growth was 93.5 ± 13%.
Molecule `O=C(Nc1cccc(C(F)(F)F)c1)C(=O)C(C(=O)c1ccc(Cl)c(Cl)c1)C1OC(=O)c2ccccc21` (stereo not given) gave a cell growth of 102 ± 20%.
Consider `CCCCCCCCCCCCCCCCCCOP(=O)([O-])OCC[N+](C)(C)C`, for which the cell growth amounted to 51.1 ± 16%.
With `COc1ccc2[nH]c3c(C)c4ccncc4c(C)c3c2c1` the figure was 65.8 ± 11%.
With `COc1cc(CC(=O)c2cc3c(cc2-c2ccccc2)OCO3)cc(OC)c1OC` the figure was 83.1 ± 25%.
`N=C1C=C(N)C(=O)c2[nH]c(=O)ccc21` yielded a cell growth of 95.3 ± 55%.
Regarding `O=Nc1ccc(O)c2ncccc12`, the cell growth is 82 ± 25%.
In turn, `C=C1CC(Cn2cc(Br)c(=O)[nH]c2=O)(c2ccc(-c3ccccc3)cc2)OC1=O` (stereo not given) displayed a cell growth of 57.1 ± 20%.
With `COC(=O)NC1C(C)OC(OC2C/C=C(/C)C3C=CC4C(OC5CC(OC6CCC(OC7CC(O)C(OC8CCC(O)C(C)O8)C(C)O7)C(C)O6)C(OC(C)=O)C(C)O5)C(C)CC(C)C4C3(C)/C(O)=C3/C(=O)OC4(CC(C=O)=CC(O)C4/C=C\2C)C3=O)CC1(C)[N+](=O)[O-]` (stereo not given) the figure was 61.9 ± 10%; with `CCN(CC)CCCC(C)Nc1c2ccc(Cl)cc2nc2ccc(OC)cc12` (stereo not given), 37.6 ± 6.1%; with `CCOC(C)C(C=NNC(N)=S)=NNC(N)=S` (stereo not given), 23 ± 5.7%.
With `COc1ccc(OC)c2nc3c(C(=O)NCCN(C)C)cccc3nc12` the figure was 119 ± 27%.
With `CCOC(=O)c1sc2[n+](c1C)C(=O)/C(=C/c1ccc([N+](=O)[O-])cc1)S2` the figure was 94.2 ± 27%; with `Nc1ccc(OCCCc2c(-c3ccccc3)nc(N)[nH]c2=O)cc1`, 82.7 ± 20%; with `Cc1ccccc1NC(=O)C(=O)C(c1cnc2ccc([N+](=O)[O-])cc2n1)[N+](=O)[O-]` (stereo not given), 112 ± 25%.
`COc1ccc2c(NCCCCCCNc3c4ccccc4nc4cc(OC)ccc34)c3ccccc3nc2c1` showed a cell growth of 13.9 ± 5.5%.
With `CC(C)=CCC(OC(=O)C=C(C)C)C1=CC(=O)c2c(O)ccc(O)c2C1=O` (stereo not given) the figure was 35 ± 16%.
With `O=C(CC1(O)C(=O)Nc2c(Cl)cc(Cl)cc21)c1cccc([N+](=O)[O-])c1` (stereo not given) the figure was 88.1 ± 30%; with `COc1ccc2c(c1)CCc1c-2n[nH]c1-c1[nH]nc2c1CCc1cc(OC)ccc1-2`, 87.5 ± 18%; with `CO[C@@H]1[C@@H](OC(=O)c2ccc(C)[nH]2)[C@@H](O)[C@H](Oc2ccc3c(O)c(NC(=O)c4c[nH]c(C(=O)Nc5c(O)c6ccc(O[C@@H]7OC(C)(C)[C@H](OC)[C@@H](OC(=O)c8ccc(C)[nH]8)[C@H]7O)c(C)c6oc5=O)c4C)c(=O)oc3c2C)OC1(C)C`, 100 ± 22%.
With `C=C(C)[C@@H]1CC[C@]2(C)CC[C@]3(C)[C@H](CC[C@@H]4[C@@]5(C)CC[C@H](O)C(C)(C)[C@@H]5CC[C@]43C)[C@@H]12` the figure was 121 ± 19%.
With `Cc1c2ccncc2cc2c1[nH]c1ccccc12`, the cell growth was determined as 101 ± 20%.
With `CC1=CC(=C(c2ccc(N)cc2)c2ccc(N)cc2)C=CC1=N` the figure was 50.4 ± 6.5%; with `C[C@H](CSC(=O)c1ccccc1)C(=O)N1c2ccccc2C[C@H]1C(=O)O`, 90.9 ± 9.5%; with `CON(C)C(=O)C1CCCO1` (stereo not given), 79.4 ± 11%.
The molecule `CCN(CC)CCOC(=O)Cc1cccc2c(=O)cc(-c3ccccc3)oc12` returned a cell growth of 91.6 ± 23%.
Molecule `NC(=O)N/N=C1\CC2C3CC4C2C4C13` (stereo not given) came in with a cell growth of 106 ± 20%.
With `OC(CN1CCCCC1)c1ccc(/C=C/c2ccc(Cl)cc2)cc1` (stereo not given) the figure was 112 ± 16%; with `COC(=O)c1ccccc1OCc1cc(=O)oc2ccc(C)cc12`, 115 ± 20%.
With `O=C(CC1(O)C(=O)Nc2c(Cl)ccc(Cl)c21)c1ccc(Cl)cc1` (stereo not given) the figure was 142 ± 53%.
With `Clc1cc2nc[nH]c2cc1Cl` the figure was 102 ± 31%; with `N#CC1=C(N)Oc2c(ccc3cccnc23)C1c1ccccc1` (stereo not given), 57.8 ± 17%; with `CCC1CN2CCc3cc(OC)c(OC)cc3C2CC1CC1c2cc(OC)c(OC)cc2CCN1C(=O)C(Cc1c[nH]c2ccccc12)NC(=O)OC(C)(C)C` (stereo not given), 94 ± 23%.
In turn, `Cc1ccc(NC(=S)C#N)c(C)c1` yielded a cell growth of 89.9 ± 27%.
With `O=C1/C(=C\c2ccccc2)CN(C(=O)/C=C/c2ccccc2)C/C1=C\c1ccccc1` the figure was 74.7 ± 18%; with `CC1(C)C(O)OC(O)C1(C)C` (stereo not given), 9.3 ± 2%; with `O=C1NC(=O)[C@H]2[C@H]3C=C[C@@H]([C@@H]12)[C@@H]1[C@H]2C(=O)NC(=O)[C@H]2[C@H]31`, 121 ± 29%.
With `Cc1cc(Cl)ccc1N1C(=O)C(=O)C(c2nc3ccccc3o2)C(=O)C1=O` the figure was 134 ± 53%; with `CCN(CC)CCNc1ccc(CO)c2sc3ccccc3c(=O)c12`, 99 ± 39%; with `CN(C)C[C@H]1CC[C@@H](CN(C)C)C1=O`, 93.8 ± 21%.
